For 88 molecules, activity change, negative = inhibition results are on record in PubChem BioAssay AID2098 (Broad Institute, 2009).

Structures are written as SMILES. The campaign covered roughly 300,000 compounds. About 2,300 (0.77%) were called active.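 How the source made its calls: active means more than half of replicate wells show activity change below -50%, luminescence cut by over half; inconclusive means some wells, but at most half, below -50%; inactive means no replicate well below -50%.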 What follows is part of a selection rich in actives, with near analogues and random picks from the rest.

The assay in a line: HSF1 inhibitors in luciferase reporter cells, primary screen, cell-based, NIH3T3, luminescence (AID 2098).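 Further: luciferase reports HSF-1 transcriptional activity via heat shock element; 0% = median of DMSO wells and -100% = zero luminescence signal.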 To be noted: NIH3T3-HGL HSE-luciferase, MG132-induced, luminescence 8 h; stronger effect = lower value; screened at 7.5 µM (by protocol). On the technique in general: Reporter assays use an easily measured gene product as a stand-in for the process of interest.
For the molecule `COc1ccc(N(CC(=O)NC2CCCCC2)S(=O)(=O)c2c(C)[nH]c(=O)[nH]c2=O)cc1`, the activity change, negative = inhibition is 4.32% (inactive).
Next, `COc1cccc(CCNC(=O)COc2cccc3c2OC(C)(C)C3)c1`: -0.825% (inactive); `COc1cccc(/C=C/C(=O)OCC(=O)N2CCCc3ccccc32)c1`: 0.601% (inactive); `Cc1ccc(C(=O)C(C)OC(=O)Cc2n[nH]c(=O)c3ccccc23)cc1C` (stereo not drawn): -5.5% (inactive).
Next, `Cc1cc(/C=N/n2cnnc2)c(C)n1-c1ccc2ncccc2c1`: -11.6% (inactive); `O=C(CSc1ccccc1F)NC1CCS(=O)(=O)C1` (stereo not drawn): -68.8% (active); `COc1ccc(Br)cc1/C=N/NC(=O)c1cccc(S(=O)(=O)N2CCOCC2)c1`: -2.38% (inactive).
Regarding `COc1cccc(CN(C)CC2CCCN(CCc3ccc(Cl)cc3)C2)c1OC` (stereo not drawn), the activity change, negative = inhibition is -81.7% (active).
On to `CCCCn1c(N)c(N(CC(C)C)C(=O)c2ccc(-n3c(C)ccc3C)cc2)c(=O)[nH]c1=O`, for which the activity change, negative = inhibition was -2.25% (inactive).
Next, `COc1ccc(-c2nc(-c3ccccc3)no2)c(OC)c1`: -66.8% (active); `CC1(c2ccc(Cl)cc2Cl)NC(=O)N(CC(=O)Nc2cccnc2Cl)C1=O` (stereo not drawn): 1.88% (inactive); `CCOC(=O)c1c(C)[nH]c(C)c1S(=O)(=O)N(C)CC(=O)Nc1ccccc1C`: 4.41% (inactive).
Next, `CCC1(c2ccccc2)NC(=O)N(CC(=O)c2ccc3c(c2)OCO3)C1=O` (stereo not drawn): 1.78% (inactive); `CCOC(=O)/C(=C\c1ccc([N+](=O)[O-])cc1)C(=O)c1cc(C(C)=O)c(Nc2ccccc2)s1`: -93.6% (active); `CC(C)CN(C(=O)c1ccc2c(c1)OCO2)C1CCS(=O)(=O)C1` (stereo not drawn): 1.63% (inactive).
Next, `Cc1cccc(C(=O)Nc2nnc(S(=O)(=O)N3CCCCCC3)s2)c1`: -1.91% (inactive).
On to `Cc1ccc(C(=O)CN2C(=O)NC3(CCc4ccccc43)C2=O)c(C)c1` (stereo not drawn), for which the activity change, negative = inhibition was 6.44% (inactive).
Consider `CC1(OC(=O)CCc2ccccc2)C(=O)C=C2C=C(c3ccc(C#N)cc3)N(CCc3ccccn3)C=C2C1=O` (stereo not drawn), for which the activity change, negative = inhibition was -80.1% (active).
Next, `Cc1ccc(CSCC(=O)N(C)CC(=O)Nc2cccc(F)c2)cc1`: -0.103% (inactive); `COc1ccccc1C(=O)NNC(=O)CCN1C(=O)/C(=C\c2ccccc2)SC1=S`: 3.5% (inactive).
Next, `O=C(Nc1ccccc1)Nc1ccc(C(F)(F)F)cn1`: -1.47% (inactive).
Next, `COc1cc(OC)c(C(=O)NC2CCCCCC2)cc1OC`: 2.19% (inactive).
Take `O=[N+]([O-])c1cccc(C=NN=Cc2ccccc2O)c1`: the activity change, negative = inhibition is -25.2% (inactive).
As to `Oc1c(C(c2ccccn2)N2CCOCC2)ccc2cccnc12` (stereo not drawn), the activity change, negative = inhibition was 39.3% (inactive).
Next, `Cc1nccn1CC(=O)N/N=C/c1ccc(O)c(O)c1`: 2.17% (inactive); `Cc1ccn2c(=O)c(NC(=O)c3cccc4ccccc34)c(C)nc2c1`: -1.23% (inactive); `CCOC(=O)c1cccnc1NC(=O)c1ccncc1`: -52.6% (active).
Next, `CCc1ccc(NC(=O)CC2C(=O)NCCN2C(=S)Nc2ccccc2)cc1` (stereo not drawn): -1.21% (inactive); `Cc1ccnc(NS(=O)(=O)c2ccc(NC(=O)c3oc4ccccc4c3C)cc2)n1`: -1.33% (inactive).
`CN(/N=C/c1ccccc1)C(=S)c1ccccc1`: the activity change, negative = inhibition was -0.878% (inactive).
Regarding `Cc1cc(C(=O)COC(=O)C2CC2)c(C)n1-c1ccc(F)cc1`, the activity change, negative = inhibition is -71.9% (active).
Next, `Cc1cc(Cl)ccc1NC(=S)N1CCC(C(N)=O)(N2CCCCC2)CC1`: 1.76% (inactive).
Next, `COc1cccc(OCC(=O)NNC(=O)c2cnccn2)c1`: -5.69% (inactive).
Regarding `COCCN(C(=O)COC(=O)Cc1cccc(OC)c1)c1c(N)n(Cc2ccccc2)c(=O)[nH]c1=O`, the activity change, negative = inhibition is -2.09% (inactive).
Next, `CCC(C)(NC(=O)c1ccccn1)C(=O)NC1CCCCC1` (stereo not drawn): -54.6% (active).
Next, `CCOC(=O)c1ccc(NC(=O)c2cccnc2)cc1`: -6.35% (inactive).
Next, `COc1ccc(C(=O)N(Cc2ccccc2)c2ccc(C)cc2)cc1S(=O)(=O)N1CCOCC1`: 4.46% (inactive); `CCCNC(=O)CCn1cc(-c2ccc(OC)cc2)nc1CCN`: -7.76% (inactive).
For the molecule `CCOc1cc(NS(=O)(=O)c2ccc(OC)cc2)c(OCC)cc1NC(C)=O`, the activity change, negative = inhibition was -13.5% (inactive).
Consider `Cc1ccn2c(=O)nc(SCC(=O)NCc3ccc(F)cc3)nc2c1`, for which the activity change, negative = inhibition is 4.59% (inactive).
Next, `O=C(Cn1c(=O)n(Cc2ccco2)c(=O)c2ccccc21)NCC1CCCO1` (stereo not drawn): 0.503% (inactive); `COc1ccc(NC(=O)/C(Cl)=C(/Cl)S(=O)Cc2ccc(C)cc2)cn1` (stereo not drawn): -94.7% (active).
Next, `O=C(O)c1cc(Cl)c(Cl)cc1C(=O)Nc1cccc2ncccc12`: 15.1% (inactive).
Next, `O=C(CSc1ncccn1)NC(=O)NCc1ccccc1`: 2.98% (inactive).
Take `CCCN(CCc1ccccc1)C1CCc2c(O)cccc2C1` (stereo not drawn): the activity change, negative = inhibition was 7.71% (inactive).
As for `COc1ccc(NC(=O)CN(C)C(=O)Cc2coc3cc(C)c(C)cc23)cc1`, the activity change, negative = inhibition is 7.31% (inactive).
Regarding `CN(C(=O)COC(=O)c1ccc(Br)o1)c1c(N)n(Cc2ccccc2)c(=O)[nH]c1=O`, the activity change, negative = inhibition is -3.83% (inactive).
Next, `COc1ccc(S(=O)(=O)NCC(c2ccco2)N2CCOCC2)cc1` (stereo not drawn): 5.28% (inactive).
Next, `O=C(NC(=S)Nc1ccccc1N1CCCCC1)c1ccc(F)cc1`: -7.72% (inactive).
As to `Cc1ccc(/C=C2\SC(=S)N(CCC(=O)Nc3ccc(O)cc3)C2=O)cc1`, the activity change, negative = inhibition is 2.79% (inactive).
Next, `O=C(c1cc(-c2ccco2)nc2ccccc12)N(Cc1nnc(-c2ccc(Cl)cc2)o1)C1CC1`: 8.92% (inactive); `Cn1c(SCC(=O)c2ccccc2)ncc(C(=O)Nc2ccc(F)cc2)c1=O`: 3.83% (inactive).
Next, `COc1ccc(-c2nnc(SCC(=O)Nc3cccnc3Cl)n2C)cc1`: -3.85% (inactive); `CC(=O)c1c(C)[nH]c(C(=O)COC(=O)CCOc2ccc(C)cc2)c1C`: 5.07% (inactive).
Next, `O=C(CCCO)N/N=C/c1cc(Br)ccc1O`: -13.7% (inactive).
Take `COc1ccc(NC(=O)CN(C)C(=O)c2ccc(COc3ccccc3)o2)cc1`: the activity change, negative = inhibition was 3.16% (inactive).
Next, `CC[C@H]1CN2CCc3cc(OC)c(OC)cc3[C@@H]2C[C@@H]1C[C@H]1NCCc2cc(OC)c(OC)cc21`: -74.7% (active); `CCCc1cc(=O)[nH]c2nnc(SCC(=O)Nc3nnc(SCC)s3)n12`: -2.82% (inactive); `CCOC(=O)C1=C(c2ccc(OC)cc2)C(=O)c2ccccc2C1=O`: 31.1% (inactive).
As to `CCCCn1c(N)c(N(CC(C)C)C(=O)c2ccc(Br)o2)c(=O)[nH]c1=O`, the activity change, negative = inhibition was 4.02% (inactive).
Consider `CCC(=O)c1ccc(OCC(=O)OCC(=O)NC2CCCCCC2)cc1`, for which the activity change, negative = inhibition was -9.22% (inactive).
Next, `Cc1ccc(S(=O)(=O)N(NC2=NS(=O)(=O)c3ccccc32)C(=O)c2ccccc2)cc1`: -2.65% (inactive).
For `COC(=O)CCCC1=CC2=CC(=O)C(C)(OC(=O)c3cccs3)C(=O)C2=CN1CC1CC1` (stereo not drawn), the activity change, negative = inhibition was -2.87% (inactive).
Next, `O=C(O)CCn1c(O)c(C=C2N=c3ccccc3=N2)sc1=S`: -52.2% (active); `CCN(Cc1cc2cc(C)ccc2[nH]c1=O)S(=O)(=O)c1ccccc1`: -3.14% (inactive); `CN(CC(=O)Nc1ccccc1Cl)C(=O)COc1cccc2c1OC(C)(C)C2`: 4.06% (inactive).
Next, `O=C(COc1ccccc1)Nc1ccc(C(=O)N2CCCC2)cc1`: -3.01% (inactive).
Next, `O=C(Nc1cccnc1)c1noc2c1CCCCC2`: -52.6% (active); `CCOC(=O)N1CCN(C(c2cccnc2)c2ccc3cccnc3c2O)CC1` (stereo not drawn): 26.3% (inactive); `Cc1ccc(S(=O)(=O)N2CCN(C(=O)c3ccc(-n4cncn4)c([N+](=O)[O-])c3)CC2)cc1`: -4.92% (inactive).
With `Cc1nc(-c2ccc(F)cc2)c(CC(=O)Nc2cccc(S(=O)(=O)N3CCOCC3)c2)s1`, the activity change, negative = inhibition is 4.76% (inactive).
Next, `S=C(NCCc1ccccc1)NCC1CCCO1` (stereo not drawn): 14% (inactive).
Next, `Cc1ccc(S(=O)(=O)N(C)c2ccc(OCC(=O)OCc3ccc(C#N)cc3)cc2)cc1`: -4.36% (inactive); `CCN(Cc1ccccc1)C(=O)Cc1ccc(OC)c(S(=O)(=O)N2CCOCC2)c1`: -13.3% (inactive); `COc1ccc2[nH]c(=O)c(CN(Cc3cccnc3)S(=O)(=O)c3ccccc3F)cc2c1`: -52.3% (active).
Next, `Cc1cc(=O)oc2cc(NC(=O)C(C)Oc3ccccc3)ccc12` (stereo not drawn): 1.47% (inactive); `CC(=O)Nc1cccc(C(=O)OCC(=O)NCc2cc(C)c(O)c(C)c2)c1`: 9.36% (inactive); `O=C(NCCS(=O)(=O)NCc1ccc(F)cc1)c1ccccc1`: 0.252% (inactive).
On to `Cn1c(=N)n(CC(O)c2cccs2)c2ccccc21` (stereo not drawn), for which the activity change, negative = inhibition is -12.7% (inactive).
Next, `Cc1cccc(-n2ncc(Cl)c(Cl)c2=O)c1`: -95.3% (active); `CCOC(=O)c1c(C)oc2cc(Sc3ccccc3)c(O)c(O)c12`: 13.1% (inactive); `COc1ccc(NC(=O)CSc2nc(C)cs2)cc1`: -86.2% (active).
With `C=CCOC(=O)C1=C[C@H](c2ccc(Br)cc2)C[C@H](OCCCCO)O1`, the activity change, negative = inhibition was -3.77% (inactive).
Next, `Cc1c(NC(=O)CN(C)CC(=O)Nc2ccc(F)c(F)c2F)c(=O)n(-c2ccccc2)n1C`: 1.95% (inactive); `CC(=O)N[C@H]1[C@H]([C@H](O)[C@H](O)CO)OC(C(=O)O)=C[C@@H]1O`: -3.57% (inactive).
Next, `COC(=O)C1=CN(c2ccc(F)c(F)c2)C=C(C(=O)OC)C1c1ccc([N+](=O)[O-])cc1`: -77.3% (active); `CC(CN1CCC(n2nccc2NC(=O)C2CCCC2)CC1)c1ccccc1` (stereo not drawn): -6.86% (inactive); `CN1CCN(c2cc(=O)n(-c3ccc(Cl)cc3)c(=O)[nH]2)CC1`: -10.9% (inactive).
